Test results reported in the supplement of paper PMC3334620.
Whole data set: some 33,000 sequences, median “E-score (-0.5 to 0.5)” near -8e-05, cut for the highest 2% near 0.23. Only a selection was taken, and the highest values are over-represented in it overall.

The sequences below were run against T1, Nrg2 (UniProt P38082) (assay: PBM E-score (8-mer binding enrichment) (E-score (-0.5 to 0.5)); higher = stronger / more preferred TF binding). Details: protein concentration: 100 nM; construct: GST-full length.
T1 sequence: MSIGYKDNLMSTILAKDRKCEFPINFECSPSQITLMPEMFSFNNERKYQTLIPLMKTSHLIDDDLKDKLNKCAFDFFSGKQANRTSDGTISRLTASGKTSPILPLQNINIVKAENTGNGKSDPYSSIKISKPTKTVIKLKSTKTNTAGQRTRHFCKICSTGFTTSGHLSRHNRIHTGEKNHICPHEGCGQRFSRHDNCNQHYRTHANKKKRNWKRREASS
Description: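 Universal 'all 10-mer' protein binding microarrays (Agilent AMADID 015681) probed with GST-tagged S. cerevisiae TFs (full-length or DBD) made by in vitro transcription/translation (PURExpress), about 100-200 nM. Bound TF was detected with fluorescent anti-GST. Each ungapped 8-mer (which stands for itself and its reverse complement) is scored by the PBM enrichment score (E-score), a modified Wilcoxon-Mann-Whitney statistic from -0.5 to +0.5, computed with the Universal PBM Analysis Suite. Scale: above 0.35 generally sequence-specific binding.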

Sequence | PBM E-score
CGAATCAA | 0.22
CAGGGAAC | 0.0728
ATTATCGA | -0.00721
GCAACAAA | 0.176
GGGAGAAC | -0.189
CATCATTA | 0.231
CTGTAGTA | 0.245
GGATAACC | -0.141
AATAAATA | 0.246
AGCTCTGG | -0.136
CGAATACA | 0.0068
CAGGCGCA | -0.114
AATGGAAG | 0.0112
CTCGGCAC | 0.0273
AATACAAG | 0.296
CGAACAAA | 0.279
GCGGGTCC | -0.0518
ATAGTAAT | 0.234
GATAAATC | 0.023
TCGCGCGA | 0.138
GATTGGCA | -0.0954
CCCCTGCA | -0.00126
ATTAGTTG | 0.256
GATACTAC | 0.13
ACAAGAAT | 0.0779

Sequence | PBM E-score
AATGCGCG | 0.177
CAGGCCTG | 0.115
CATGGTAC | 0.00349
CCGCTAAA | 0.0162
CCTGATAG | -0.153
GATACCCC | 0.0656
GGGCGTAC | 0.0663
TCTCAACA | 0.0641
ATGCGCAC | 0.142
ACTAAATG | -0.0439
AGAGATTC | 0.0502
CAGTTTTC | 0.17
AGAAGCCC | -0.0779
AACCGCGT | 0.0966
ACCAGAAC | 0.238
AAATCGAG | 0.0129
AAGACAAG | -0.0376
CGAGCTCG | 0.241
CATAGTCG | -0.0054
GAACAAAA | 0.195
GAATATAA | 0.12
CGAATTAA | 0.175
TAACCCAA | -0.00379
ACGTTGAC | -0.00444
GATACACC | 0.0324

Sequence | PBM E-score
TAGTAAGA | 0.107
CAGGTCAC | -0.271
ATCTAACC | 0.0422
ATTGAGAG | 0.0708
CTCGTTGC | 0.212
AAATCCAG | 0.196
CATGGTCG | -0.0584
CATACTAA | 0.114
GAGCTACA | -0.114
TCAATTCA | 0.102
CTGTTCGC | 0.0452
CGAACGGC | -0.0328
ACACCGAC | -0.151
TCTTTGAA | -0.105
ACCGCGCG | 0.301
TGAACAAA | 0.244
CGGGTGAA | 0.16
ACTCATGA | 0.143
GCCTAAGA | -0.0546
AGTCCAAC | 0.0694
AAAATAGA | 0.118
AGGGACAA | 0.228
AAACAAAA | 0.0254
ATCCAGGC | 0.0212
CGGACGAC | -0.061

Sequence | PBM E-score
CTACAATA | 0.00041
ATTATGCC | 0.115
GATCTCGC | 0.144
GAGGGTCA | -0.227
AGCACGGG | -0.00766
CCTATCAC | -0.00258
ATGCCTGA | -0.126
AGATTATA | 0.0559
CAAAGAAA | 0.0775
ACAACCAC | -0.0501
AGCCCTGA | 0.0189
ATGAGGTC | -0.142
ACTACAGA | 0.131
ACCCTAGC | 0.0587
ACCCCCAG | -0.291
ATGGGTCC | 0.0519
ATAATTGA | 0.276
CTCATCCC | -0.234
ATAAACCA | -0.0416
CCCTCATC | -0.0723
ATGGACCC | 0.206
GAGATATC | 0.282
AAAAGTCG | 0.0204
AGACAATA | 0.204
GGACATCA | 0.0631

Sequence | PBM E-score
AACGATTC | 0.0537
ACGAGGAC | -0.0285
ACAACATA | 0.268
AAATGAAC | 0.0486
ATCGAGCC | -0.103
TAGTATCA | 0.283
GCTCATTA | -0.058
AAAAACCA | 0.112
GAATATGA | -0.0524
AGCAAACA | 0.0834
ATAAAAAA | 0.0337
AGATTCGA | 0.0269
GAGTATCA | 0.00367
CAGGGTCG | 0.264
GAGCGACC | -0.168
CAAACGAA | -0.0374
ATCGCGCG | 0.241
AATCTTAA | 0.0405
CATATCGA | 0.118
AGTGAATC | 0.0226
ATACTGTG | -0.0451
ATTTCCAA | -0.0757
ATTTCTCG | 0.285
GGACCACC | 0.0365
CAAATATC | 0.256

Sequence | PBM E-score
GGAACAAA | 0.263
AACAATCT | 0.0946
CCAGGGCC | 0.106
CAACAAGG | 0.186
AACCTGGG | -0.131
ATAATAAA | 0.224
CGACAGCC | 0.026
CCCTGAGG | 0.236
TATCCGGA | 0.112
AAAGGAGG | -0.252
AGCTTTCG | -0.106
GTGGGCTA | -0.14
CCATAGTA | 0.0238
TATCGCGA | 0.252
CCCTGGAC | 0.295
CGCAATAC | 0.231
GACAACCA | 0.122
CACGTAGG | -0.156
AACCCCGG | 0.0231
ACTAGTAT | 0.246
GAGTACTC | 0.23
AATCGCAC | -0.165
CAGCGTTC | 0.0488
GACAGACA | 0.248
GTCATTAA | 0.25

Sequence | PBM E-score
TAACTAGA | 0.256
TGACCCCA | 0.0468
TCAAATGA | -0.0989
AAGCCACC | -0.198
CCTTTCCG | -0.116
ATTTCCCG | 0.264
ATACATAT | 0.235
GTGGATTA | 0.0668
CTGCTTGA | -0.0823
ACAGGGCC | 0.295
CGGAACAA | 0.122
AACTTATA | 0.145
ATCGTGCC | -0.145
CCCTGCGC | 0.1
AACATATT | 0.0545
CCACGGGC | -0.139
CGGCCCCA | -0.253
AAATTATG | 0.106
ACAAAAAC | 0.0302
CAGCAGCC | 0.0863
AGGGACCA | 0.35
AAGATATC | 0.149
CCGACGAC | 0.00776
